Screening data (PubChem)
Hits are enriched below; roughly 21% of the tested compounds scored in any of these assays.
IL1B secr inh = blocks inflammasome-driven IL-1 beta release. THP-1 LPS/ATP IL-1B secretion, AlphaLISA, 16 h; hits give low values. activity change, % at 57.5 µM. actives 4.7% (n = 360,000). AID 743279; in the data active means activity change below about -50%; inconclusive means mostly about -30% to -49%
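THP-1 cells pretreated 1 hr with compounds (up to 57.5 uM final), then stimulated with LPS (250 ng/mL final) plus ATP (1.25 mM final); secreted IL-1B measured by AlphaLISA after 16 hr, decreased signal indicating inhibition.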
Gal4-VP16 FLuc = Gal4-VP16 reporter inhibition counter-screen; Drosophila S2 Gal4-VP16 UAS-luciferase, luminescence, 20 h; Potency, µM (highest dose often 53.6 µM), usual class: inhibitors; actives 3.5% (n = 310,000); AID 2546;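 further: Gal4-VP16 expression switched on by copper sulfate through the metallothionein promoter; nearly all actives have a fitted effect of over 50% in size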
ELG1 repair inh = ELG1-dependent DNA repair inhibition | HEK293T ELG1-luciferase reporter, luminescence, 16 h; DNA damage induced by 5-fluorouridine | Potency, µM (titrated, usually from 46.1 µM), hits mostly inhibitors | actives 2.3% (n = 330,000) | AID 504467; further: nearly all actives have a fitted effect of over 55% in size
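Overnight (16 hr) co-exposure of 2,000 cells/well to 5-fluorouridine and compound at 37 °C preceded detection. Luciferase was quantified via ONE-Glo luminescence; loss of signal denotes inhibition.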
DT40 TDP1 no CPT = qHTS for Inhibitors of human tyrosyl-DNA phosphodiesterase 1 (TDP1): qHTS in cells in absence of CPT; DT40 Tdp1-/- hTDP1 cells, no CPT, ATP luminescence, 48 h; Potency, µM (top dose mostly 46.2 µM), most hits filed as inhibitors; actives 15% (n = 420,000); AID 686978, 2013; further: nearly all actives have a fitted effect of over 55% in size
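Stably hTDP1-transfected Tdp1-null chicken DT40 cells were treated with library compounds minus camptothecin and grown for at least 48 hr at 37 °C, after which cellular ATP was quantified by luminescence.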
TDP1 cell CPT = DT40-hTDP1 cell growth loss with CPT. chicken DT40 Tdp1-/-;hTDP1 cells + 20 nM CPT, ATP luminescence, 48 h. Potency, µM (top dose mostly 46.2 µM), usual class: inhibitors. actives 12% (n = 420,000). AID 686979; further: nearly all actives have a fitted effect of over 55% in size
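Chicken DT40 Tdp1-/- cells complemented with human TDP1, 400 cells/well, exposed to compounds plus 20 nM camptothecin for at least 48 h at 37 C; viability read as ATP content by CellTiter-Glo luminescence.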
RORg inh = inhibitors of mouse ROR gamma transcriptional activity | P51450 | Drosophila S2 Gal4-RORgamma UAS-luciferase reporter, 20 h | Potency, µM (series often up to 53.6 µM), actives largely listed as inhibitors | actives 5.4% (n = 310,000); further: nearly all actives have a fitted effect of over 60% in size
Target sequence (P51450 whole entry, looked up, the tested form may be a part): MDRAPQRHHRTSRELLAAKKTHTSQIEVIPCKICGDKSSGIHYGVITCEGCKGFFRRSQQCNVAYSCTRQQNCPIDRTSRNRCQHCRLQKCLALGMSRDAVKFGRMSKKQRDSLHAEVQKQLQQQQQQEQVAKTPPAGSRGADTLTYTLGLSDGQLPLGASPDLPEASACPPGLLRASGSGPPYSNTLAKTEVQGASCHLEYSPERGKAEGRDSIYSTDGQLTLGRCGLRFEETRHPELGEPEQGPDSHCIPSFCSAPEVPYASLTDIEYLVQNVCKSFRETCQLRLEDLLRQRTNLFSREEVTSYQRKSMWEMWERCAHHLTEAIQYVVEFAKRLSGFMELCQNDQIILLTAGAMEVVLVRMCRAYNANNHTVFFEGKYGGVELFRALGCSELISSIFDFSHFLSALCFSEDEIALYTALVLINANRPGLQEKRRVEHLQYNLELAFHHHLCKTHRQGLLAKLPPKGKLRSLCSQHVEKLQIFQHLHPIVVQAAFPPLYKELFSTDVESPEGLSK
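Luminescence from a UAS-regulated Photinus luciferase reporter in stably transfected Drosophila Schneider cells is measured; decreased signal marks ROR gamma inhibition. Fusion expression is induced by 700 uM copper sulfate for 20 hr.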
Numbers stand for hits; 0 = inactive; ? = inconclusive; - = no result given; [ ] = remark or other dose. Unless noted, the call rests on the fitted dose curve; in most records, active means well fitted curve in the direction sought with a large enough effect; inconclusive means small, poorly fitted or top-dose-only effect, or another doubt; inactive means no such curve, though single readings can be large; an effect the other way counts as inactive or inconclusive.

SMILES | IL1B secr inh | Gal4-VP16 FLuc | ELG1 repair inh | DT40 TDP1 no CPT | TDP1 cell CPT | RORg inh
Cc1ccccc1-n1c(SCC(=O)N2CCN(c3ccccc3)CC2)nnc1-c1ccncc1 | 0 | 0 | ? | 21µM | 16µM | 0
Cc1ccc(-c2csc(C(O)c3ccccc3)n2)cc1C (stereo unspecified) | 0 | - | - | ? | ? | -
CC(C)N(C(=O)CSc1nc2ccccc2n1Cc1ccc(F)cc1)C(C)C | -62 | ? | 18µM | ? | 23µM | ?
Cc1ccc(S(=O)(=O)N2CCCc3cc(NS(=O)(=O)c4cc(F)ccc4F)ccc32)cc1 | - | - | - | 18µM | 23µM | -
CCc1ccccc1NC(=O)c1cc(S(=O)(=O)NCCc2ccc(OC)c(OC)c2)ccc1F | - | - | - | 16µM | 21µM | -
Cc1nn(-c2ccccc2)c(-n2cccc2)c1C(=O)NCCCN1CCN(c2ccccc2F)CC1 | - | - | - | 18µM | 16µM | -
CC(NC(=O)c1ccc(C(=O)c2ccccc2)cc1)c1ccc(S(N)(=O)=O)cc1 (stereo unspecified) | -52.3 | - | 0 | ? | 0 | -
COc1ccc(OC)c(-c2cnc(OC(C)(C)C)nc2OC(C)(C)C)c1 | 0 | 0 | 0 | 8.2µM | 21µM | ?
C=C(C)C1Cc2c(C)nn(-c3cccc4cccnc34)c2C1 (stereo unspecified) | 0 | 0 | ? | ? | ? | 14µM
CCn1c(=O)c(C(=O)NCc2ccccn2)c(O)c2ccccc21 | 0 | 7.1µM | 0 | ? | 0 | 3.2µM
COc1ccc(CCC(C)N2CCC(Oc3ccc(C(=O)N4CCCC4)cc3)CC2)cc1 (stereo unspecified) | 0 | 0 | 0 | ? | 26µM | 0
N#Cc1ccccc1OCCCN1CCC(Cc2ccccc2)CC1 | ? | - | 0 | 16.4µM | ? | -
COc1cccc2sc(N(CCCN(C)C)C(=O)COc3ccc(Cl)cc3)nc12 | 0 | 0 | 0 | ? | ? | ?
COc1ccccc1N1CCN(C(=O)C2CCN(S(=O)(=O)c3ccc4c(c3)CC(C)N4C(=O)C3CC3)CC2)CC1 (stereo unspecified) | -52.6 | 0 | ? | ? | ? | ?
O=C(Nc1ccc(S(=O)(=O)N2CCCCC2)cc1)c1ccccc1F | ? | 0 | 0 | ? | 0 | ?
O=C(NCC(=O)N1CCOCC1)OCc1ccccc1 | 0 | 0 | ? | 0 | 0 | 0
COC(=O)C1(C(=O)OC)c2ccccc2N(S(=O)(=O)c2ccc(C)cc2)C1CC(C)=O (stereo unspecified) | 0 | - | - | ? | ? | -
C#CCOCCOCCOCCNc1nc(N2CCN(C(=O)CCCCCCCCCCNC(=O)[C@H](CCCCN)n3cc(C)nn3)CC2)nc(N2CCN(C(=O)CCCCCCCCCCNC(=O)[C@@H]([C@H](C)O)n3cc(C)nn3)CC2)n1 | -60.0 | - | 14.1µM | ? | ? | -
CN1CCC(OC(=O)C(Oc2ccc(Cl)cc2)Oc2ccc(Cl)cc2)CC1 | - | 0 | - | 0 | 0 | 0
CCOC(=O)N1CCN(C(=O)CN2C(=O)/C(=C\c3cccc(OC)c3)SC2=S)CC1 | - | - | - | 8.9µM | 7.9µM | -
CCOC(=O)c1c(C)[nH]c(C)c1C(=O)CSc1nc2ccccc2[nH]1 | 0 | 0 | ? | 0 | 0 | 0
Cc1cc2nc(-c3ccc(SCc4ccc(C#N)cc4)nc3)[nH]c2cc1C | 0 | 0 | ? | 23µM | ? | ?
O=C(NCc1ccco1)c1ccc(OC2CCN(Cc3ccccn3)CC2)cc1 | ? | - | - | 0 | 0 | -
COc1cc(-c2cc(OC)c3c(C)oc(C)c3c(=O)c2)ccc1OC(=O)c1ccccc1C | - | - | - | 8.2µM | 5.2µM | -
CN(c1ccccc1)S(=O)(=O)c1ccc(NC(=O)c2cc(=O)c3ccccc3o2)cc1 | - | - | - | 16µM | 13µM | -
SMILES | IL1B secr inh | Gal4-VP16 FLuc | ELG1 repair inh | DT40 TDP1 no CPT | TDP1 cell CPT | RORg inh
CCOC(=O)c1ccccc1NC(=O)Cn1c(-c2nonc2N)nc2ccccc21 | 0 | ? | ? | 0.92µM | 0.82µM | ?
S=C(Nc1cccnc1)Nc1cccc2cnccc12 | 0 | 0 | 0 | 0 | 0 | 0
O=C(c1cccs1)N1CCN(c2nc3ccccc3s2)CC1 | 0 | 0 | 0 | ? | ? | ?
COc1ccc(S(=O)(=O)Nc2ccc3c(c2)CCCN3S(=O)(=O)c2ccc(C)cc2)cc1F | - | - | - | 21µM | ? | -
CCOC(=O)n1c(=O)n(Cc2ccccc2C)c2ccccc21 | 0 | 0 | 0 | ? | 0 | 0
O=S(=O)(c1ccc(Br)cc1)c1nc(-c2ccco2)oc1SCc1ccccc1Cl | - | - | - | ? | 16µM | -
COc1ccc(N(C(=O)C(C)C)S(=O)(=O)c2cccs2)cc1 | 0 | 0 | ? | ? | 0 | 0
COc1ccc(-c2sc3ccccc3c2C#CCCO)cc1 | 0 | 0 | 0 | ? | 26µM | 0
O=C(COC(=O)c1cc([N+](=O)[O-])ccc1Cl)NC1CCCC1 | 0 | 0 | 0 | 0 | 0 | 0
Cn1c2ccccc2c2cnn(CC(=O)N3CCCCC3)c(=O)c21 | 0 | 0 | ? | 0 | 0 | 0
CCCCn1c(-c2cccnc2)n[nH]c1=S | 0 | 0 | 0 | 0 | 0 | ?
CC(C)(C)OC(=O)N(Cc1ccccc1)Cc1cccc(OCc2cccc(NC(=O)c3ccccc3)c2)c1 | 0 | - | - | 23µM | 23µM | -
CC1=CC(C)(C)n2c(O)c(N=N)c3cc(C)cc1c32 | -60 | 0 | 0 | 23µM | ? | 0
COc1cc(NC(=O)c2cc([N+](=O)[O-])ccc2NC(=O)CNC2CCCCC2)cc(OC)c1 | 0 | 0 | 21µM | 16µM | 21µM | 0
CCOc1cccc(C2CC(=O)Nc3cc4c(cc32)OCCO4)c1 (stereo unspecified) | - | - | - | 5.8µM | 5.17µM | -
O=S(=O)(NC1CC2CCC1C2)c1ccc(Br)cc1 (stereo unspecified) | 0 | 0 | 0 | 0 | 0 | 0
CC(=O)Nc1ccc(OC(=O)c2ccccc2OC(C)=O)cc1 | - | ? | - | 0 | 0 | 0
O=C(c1ccc(C(F)(F)F)cc1)N1CCC(=O)N(C(COCc2ccc(C(F)(F)F)cc2)Cc2ccccc2)CC1 (stereo unspecified) | -82 | 0 | ? | 18µM | ? | 0
COc1ccc(N/N=C(/C(N)=O)C2=NC(C)(C)Cc3ccccc32)cc1 | 0 | 0 | 23µM | 16µM | 16µM | ?
C[C@@H]1CN([C@H](C)CO)C(=O)c2c(c3ccccc3n2C)-c2ccccc2CO[C@H]1CN(C)Cc1ccc(Oc2ccccc2)cc1 | 0 | - | - | 26µM | ? | -
Cc1ccc([N+](=O)[O-])cc1N | 0 | 0 | 0 | 0 | 0 | 0
